In the supplement of paper PMC11732987, “Enantioselective OTUD7B fragment discovery through chemoproteomics screening and high-throughput optimisation” (Communications Chemistry, 2025):

What was measured:
Assay in all cases: log2 ratio of Biotin-Ahx-Ub-VS probe labelling (fragment/DMSO); higher = less target engagement (more negative = stronger competition), active = hit call of the paper (q ≤ 0.05, log2 ratio ≤ -1)
Conditions in all cases: compound concentration: 200 uM; treatment time: 3 h
[1] = molecular target: USP34 (UniProt Q70CQ2)
Summary of the method: (§1)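 Using Biotin-Ahx-Ub-VS at 0.5 µM final for 1 h, DUBs were labelled in HEK293T lysate (495 µg per sample) that had first been treated in triplicate with fragment at 200 µM or vehicle for 3 h. NeutrAvidin enrichment, LysC and trypsin digestion and diaPASEF LC-MS/MS followed. Spectronaut label-free quantities were global-median-normalised. Values are average log2 fragment/vehicle ratios by unpaired t-test, using proteins with ≥2 unique peptides.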

[2] = molecular target: T1, USP36 (UniProt Q9P275)
T1 sequence (whole entry): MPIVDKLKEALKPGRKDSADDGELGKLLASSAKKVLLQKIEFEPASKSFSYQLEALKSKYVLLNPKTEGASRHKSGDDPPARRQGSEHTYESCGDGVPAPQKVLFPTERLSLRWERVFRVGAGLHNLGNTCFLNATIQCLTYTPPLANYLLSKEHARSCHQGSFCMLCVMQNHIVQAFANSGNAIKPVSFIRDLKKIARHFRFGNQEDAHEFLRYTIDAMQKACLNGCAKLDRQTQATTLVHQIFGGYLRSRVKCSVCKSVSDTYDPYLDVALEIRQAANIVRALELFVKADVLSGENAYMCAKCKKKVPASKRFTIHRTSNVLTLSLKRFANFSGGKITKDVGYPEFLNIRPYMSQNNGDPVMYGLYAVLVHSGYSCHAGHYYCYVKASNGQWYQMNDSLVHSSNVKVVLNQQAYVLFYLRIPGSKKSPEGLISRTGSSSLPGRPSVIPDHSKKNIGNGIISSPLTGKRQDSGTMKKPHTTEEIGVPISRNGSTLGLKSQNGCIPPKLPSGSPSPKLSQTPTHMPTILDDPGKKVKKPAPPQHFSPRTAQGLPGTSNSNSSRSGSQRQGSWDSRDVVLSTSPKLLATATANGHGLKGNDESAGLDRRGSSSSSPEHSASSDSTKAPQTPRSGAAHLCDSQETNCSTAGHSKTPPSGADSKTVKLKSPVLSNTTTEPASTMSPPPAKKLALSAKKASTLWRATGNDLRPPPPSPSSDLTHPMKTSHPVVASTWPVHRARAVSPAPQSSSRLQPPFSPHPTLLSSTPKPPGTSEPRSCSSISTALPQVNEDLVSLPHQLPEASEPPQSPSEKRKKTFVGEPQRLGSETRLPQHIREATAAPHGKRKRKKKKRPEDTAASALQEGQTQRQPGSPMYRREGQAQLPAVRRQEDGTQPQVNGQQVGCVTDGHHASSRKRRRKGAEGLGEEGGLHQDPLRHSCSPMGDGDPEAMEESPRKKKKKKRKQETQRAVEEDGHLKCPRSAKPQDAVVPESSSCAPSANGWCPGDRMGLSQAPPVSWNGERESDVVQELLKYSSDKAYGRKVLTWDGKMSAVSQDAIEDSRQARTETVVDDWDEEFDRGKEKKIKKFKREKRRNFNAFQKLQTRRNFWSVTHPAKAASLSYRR
Summary of the method: as §1

[3] = molecular target: T2, USP38 (UniProt Q8NB14)
T2 sequence (whole entry): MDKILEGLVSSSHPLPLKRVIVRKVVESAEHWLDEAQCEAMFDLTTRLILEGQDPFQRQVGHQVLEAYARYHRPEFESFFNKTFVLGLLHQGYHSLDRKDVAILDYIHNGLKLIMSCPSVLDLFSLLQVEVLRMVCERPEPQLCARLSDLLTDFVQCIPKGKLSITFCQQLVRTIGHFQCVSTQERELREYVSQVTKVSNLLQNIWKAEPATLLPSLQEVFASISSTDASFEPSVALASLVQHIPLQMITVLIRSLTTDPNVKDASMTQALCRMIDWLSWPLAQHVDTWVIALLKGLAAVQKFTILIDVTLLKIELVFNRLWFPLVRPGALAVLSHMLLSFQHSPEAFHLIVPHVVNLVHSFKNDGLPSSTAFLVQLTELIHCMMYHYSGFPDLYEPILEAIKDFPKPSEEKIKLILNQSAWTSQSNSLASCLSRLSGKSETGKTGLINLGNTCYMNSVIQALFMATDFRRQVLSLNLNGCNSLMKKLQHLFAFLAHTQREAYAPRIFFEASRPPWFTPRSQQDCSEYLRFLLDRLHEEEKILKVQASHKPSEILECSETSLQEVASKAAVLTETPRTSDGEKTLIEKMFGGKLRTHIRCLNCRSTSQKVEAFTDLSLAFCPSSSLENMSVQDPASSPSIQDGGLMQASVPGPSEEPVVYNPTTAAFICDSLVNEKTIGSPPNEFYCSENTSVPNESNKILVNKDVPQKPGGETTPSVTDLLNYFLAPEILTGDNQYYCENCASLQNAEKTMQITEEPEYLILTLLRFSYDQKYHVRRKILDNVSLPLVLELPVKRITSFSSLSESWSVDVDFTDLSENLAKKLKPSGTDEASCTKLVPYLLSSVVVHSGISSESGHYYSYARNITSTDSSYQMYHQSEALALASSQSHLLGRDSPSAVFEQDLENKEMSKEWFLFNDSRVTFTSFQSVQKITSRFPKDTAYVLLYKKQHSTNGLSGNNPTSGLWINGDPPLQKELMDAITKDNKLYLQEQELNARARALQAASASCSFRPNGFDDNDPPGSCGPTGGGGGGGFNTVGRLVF
Summary of the method: as §1

[4] = molecular target: T3, USP39 (UniProt Q53GS9)
T3 sequence (whole entry): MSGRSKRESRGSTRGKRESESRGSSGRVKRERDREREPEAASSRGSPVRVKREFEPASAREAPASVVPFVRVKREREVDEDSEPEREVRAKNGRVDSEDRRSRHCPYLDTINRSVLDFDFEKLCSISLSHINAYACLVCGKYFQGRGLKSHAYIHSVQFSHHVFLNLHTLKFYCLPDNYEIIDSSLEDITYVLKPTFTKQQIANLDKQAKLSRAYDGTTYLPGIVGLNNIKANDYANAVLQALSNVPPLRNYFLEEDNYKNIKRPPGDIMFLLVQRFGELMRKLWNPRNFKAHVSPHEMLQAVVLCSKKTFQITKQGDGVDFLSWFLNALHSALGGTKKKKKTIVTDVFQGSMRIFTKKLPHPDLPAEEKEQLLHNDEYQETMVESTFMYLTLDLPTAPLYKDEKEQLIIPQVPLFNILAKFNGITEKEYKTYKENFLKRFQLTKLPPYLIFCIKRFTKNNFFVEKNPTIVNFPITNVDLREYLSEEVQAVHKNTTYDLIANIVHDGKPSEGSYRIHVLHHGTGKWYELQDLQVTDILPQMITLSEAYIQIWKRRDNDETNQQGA
Summary of the method: as §1

[5] = molecular target: T4, USP4 (UniProt Q13107)
T4 sequence (whole entry): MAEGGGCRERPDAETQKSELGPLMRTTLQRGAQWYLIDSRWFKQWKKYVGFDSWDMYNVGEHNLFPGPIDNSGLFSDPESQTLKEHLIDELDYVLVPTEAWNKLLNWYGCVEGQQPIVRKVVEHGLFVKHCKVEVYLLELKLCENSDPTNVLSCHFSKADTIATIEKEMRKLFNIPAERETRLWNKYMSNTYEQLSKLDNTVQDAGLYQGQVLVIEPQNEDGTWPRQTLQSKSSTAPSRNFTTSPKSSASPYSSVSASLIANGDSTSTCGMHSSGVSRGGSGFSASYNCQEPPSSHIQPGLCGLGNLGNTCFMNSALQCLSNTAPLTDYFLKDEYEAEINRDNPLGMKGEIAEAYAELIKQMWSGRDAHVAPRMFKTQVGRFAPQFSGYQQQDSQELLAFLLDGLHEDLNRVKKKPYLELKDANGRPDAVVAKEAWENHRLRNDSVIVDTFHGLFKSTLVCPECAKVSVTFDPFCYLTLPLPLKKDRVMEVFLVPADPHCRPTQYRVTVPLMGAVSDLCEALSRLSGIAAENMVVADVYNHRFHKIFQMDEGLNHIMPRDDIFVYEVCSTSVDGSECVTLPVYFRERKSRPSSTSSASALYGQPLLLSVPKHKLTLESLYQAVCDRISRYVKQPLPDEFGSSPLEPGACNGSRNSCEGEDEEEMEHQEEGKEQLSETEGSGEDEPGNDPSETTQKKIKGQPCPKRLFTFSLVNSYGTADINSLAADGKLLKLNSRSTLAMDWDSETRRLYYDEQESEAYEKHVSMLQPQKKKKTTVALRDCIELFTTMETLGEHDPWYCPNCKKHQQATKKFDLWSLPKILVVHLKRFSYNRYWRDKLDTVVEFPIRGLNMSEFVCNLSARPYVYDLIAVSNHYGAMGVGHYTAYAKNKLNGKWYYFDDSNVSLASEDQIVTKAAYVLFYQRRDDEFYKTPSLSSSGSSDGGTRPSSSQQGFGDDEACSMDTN
Summary of the method: as §1

Measured: log2 ratio of Biotin-Ahx-Ub-VS probe labelling

Sequence of USP34 (Q70CQ2 whole entry, the tested form may be a part): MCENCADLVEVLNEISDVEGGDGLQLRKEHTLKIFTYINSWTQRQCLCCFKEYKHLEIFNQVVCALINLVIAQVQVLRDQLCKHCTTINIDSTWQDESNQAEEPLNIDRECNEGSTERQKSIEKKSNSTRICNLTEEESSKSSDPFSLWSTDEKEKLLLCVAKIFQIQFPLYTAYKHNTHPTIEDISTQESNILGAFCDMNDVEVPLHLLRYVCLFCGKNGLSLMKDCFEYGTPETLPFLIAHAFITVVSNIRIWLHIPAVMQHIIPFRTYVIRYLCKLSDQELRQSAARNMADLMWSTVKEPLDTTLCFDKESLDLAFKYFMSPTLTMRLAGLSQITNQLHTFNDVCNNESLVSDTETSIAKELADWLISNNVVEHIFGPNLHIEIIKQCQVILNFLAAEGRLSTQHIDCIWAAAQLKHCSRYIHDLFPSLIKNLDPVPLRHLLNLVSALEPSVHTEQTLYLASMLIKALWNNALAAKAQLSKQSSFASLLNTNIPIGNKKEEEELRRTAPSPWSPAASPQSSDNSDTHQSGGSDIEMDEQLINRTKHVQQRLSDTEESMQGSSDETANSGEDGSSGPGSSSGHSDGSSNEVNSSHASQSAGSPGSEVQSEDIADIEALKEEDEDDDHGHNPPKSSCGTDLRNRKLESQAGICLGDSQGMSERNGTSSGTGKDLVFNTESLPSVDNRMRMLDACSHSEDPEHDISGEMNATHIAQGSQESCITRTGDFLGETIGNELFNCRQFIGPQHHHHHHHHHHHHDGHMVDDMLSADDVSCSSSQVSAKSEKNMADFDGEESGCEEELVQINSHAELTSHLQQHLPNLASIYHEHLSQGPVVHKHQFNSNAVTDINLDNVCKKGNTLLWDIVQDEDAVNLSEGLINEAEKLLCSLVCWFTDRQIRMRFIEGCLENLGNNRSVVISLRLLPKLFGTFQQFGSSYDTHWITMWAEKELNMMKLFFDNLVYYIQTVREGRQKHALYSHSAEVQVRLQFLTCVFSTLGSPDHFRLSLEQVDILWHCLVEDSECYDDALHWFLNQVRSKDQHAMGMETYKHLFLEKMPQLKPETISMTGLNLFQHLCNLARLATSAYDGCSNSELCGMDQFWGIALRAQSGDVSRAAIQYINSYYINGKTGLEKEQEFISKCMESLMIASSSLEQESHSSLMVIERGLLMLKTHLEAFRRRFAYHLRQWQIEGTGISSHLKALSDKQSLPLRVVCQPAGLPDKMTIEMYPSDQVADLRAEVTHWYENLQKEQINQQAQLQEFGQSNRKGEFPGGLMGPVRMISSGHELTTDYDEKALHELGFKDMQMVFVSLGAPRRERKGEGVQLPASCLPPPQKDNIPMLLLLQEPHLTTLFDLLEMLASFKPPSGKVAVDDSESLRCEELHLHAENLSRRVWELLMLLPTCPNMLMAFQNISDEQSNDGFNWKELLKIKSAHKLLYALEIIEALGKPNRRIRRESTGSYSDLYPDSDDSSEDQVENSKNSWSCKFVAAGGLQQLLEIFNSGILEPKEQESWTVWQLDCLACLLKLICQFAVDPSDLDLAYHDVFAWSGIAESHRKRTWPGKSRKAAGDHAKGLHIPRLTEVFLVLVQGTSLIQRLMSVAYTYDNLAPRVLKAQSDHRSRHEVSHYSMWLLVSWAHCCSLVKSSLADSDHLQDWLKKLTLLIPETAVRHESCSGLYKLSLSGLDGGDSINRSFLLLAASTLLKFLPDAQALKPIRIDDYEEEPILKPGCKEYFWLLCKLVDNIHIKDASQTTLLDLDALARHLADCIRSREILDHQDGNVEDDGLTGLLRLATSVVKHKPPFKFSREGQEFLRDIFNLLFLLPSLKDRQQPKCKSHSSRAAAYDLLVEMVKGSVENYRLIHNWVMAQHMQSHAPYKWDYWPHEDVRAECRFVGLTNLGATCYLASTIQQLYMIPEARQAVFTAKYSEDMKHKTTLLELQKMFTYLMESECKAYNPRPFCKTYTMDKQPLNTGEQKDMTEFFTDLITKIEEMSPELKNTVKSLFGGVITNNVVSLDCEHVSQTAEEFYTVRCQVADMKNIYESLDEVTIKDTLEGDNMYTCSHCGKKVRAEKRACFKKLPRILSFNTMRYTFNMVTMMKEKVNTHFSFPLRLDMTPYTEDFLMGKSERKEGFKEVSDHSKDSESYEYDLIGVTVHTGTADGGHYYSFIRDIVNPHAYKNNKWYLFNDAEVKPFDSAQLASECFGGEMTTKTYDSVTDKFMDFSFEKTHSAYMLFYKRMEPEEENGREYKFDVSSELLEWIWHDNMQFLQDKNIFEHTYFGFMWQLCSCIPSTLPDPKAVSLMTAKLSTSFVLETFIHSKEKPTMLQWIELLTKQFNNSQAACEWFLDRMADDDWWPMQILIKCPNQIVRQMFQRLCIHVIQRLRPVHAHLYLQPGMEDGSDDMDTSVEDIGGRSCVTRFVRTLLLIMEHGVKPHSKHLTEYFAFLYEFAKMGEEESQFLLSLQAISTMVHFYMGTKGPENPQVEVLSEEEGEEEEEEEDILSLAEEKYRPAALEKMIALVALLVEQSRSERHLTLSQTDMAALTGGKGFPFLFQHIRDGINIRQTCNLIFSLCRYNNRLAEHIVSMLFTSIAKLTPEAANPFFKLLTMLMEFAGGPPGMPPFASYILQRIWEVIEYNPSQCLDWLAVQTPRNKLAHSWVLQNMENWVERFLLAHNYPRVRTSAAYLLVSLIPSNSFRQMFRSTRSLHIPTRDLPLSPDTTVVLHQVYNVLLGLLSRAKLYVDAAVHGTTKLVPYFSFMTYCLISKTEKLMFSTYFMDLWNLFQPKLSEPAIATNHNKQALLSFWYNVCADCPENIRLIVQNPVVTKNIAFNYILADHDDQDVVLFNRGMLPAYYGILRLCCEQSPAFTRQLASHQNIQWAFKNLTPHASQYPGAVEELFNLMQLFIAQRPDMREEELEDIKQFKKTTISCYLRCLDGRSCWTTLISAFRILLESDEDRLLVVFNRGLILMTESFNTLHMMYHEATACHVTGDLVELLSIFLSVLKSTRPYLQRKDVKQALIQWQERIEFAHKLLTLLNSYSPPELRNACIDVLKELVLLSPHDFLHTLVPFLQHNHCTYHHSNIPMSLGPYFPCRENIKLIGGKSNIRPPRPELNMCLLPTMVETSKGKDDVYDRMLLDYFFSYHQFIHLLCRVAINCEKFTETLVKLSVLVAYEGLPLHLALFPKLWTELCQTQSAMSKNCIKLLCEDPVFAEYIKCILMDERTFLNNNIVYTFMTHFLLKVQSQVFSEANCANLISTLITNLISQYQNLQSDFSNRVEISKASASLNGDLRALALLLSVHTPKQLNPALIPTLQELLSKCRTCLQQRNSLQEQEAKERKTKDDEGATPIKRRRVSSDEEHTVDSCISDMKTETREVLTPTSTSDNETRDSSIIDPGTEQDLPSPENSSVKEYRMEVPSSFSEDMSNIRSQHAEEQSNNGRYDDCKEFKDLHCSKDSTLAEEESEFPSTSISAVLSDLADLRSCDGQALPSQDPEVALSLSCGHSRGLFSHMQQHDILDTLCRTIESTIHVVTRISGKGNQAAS

Cc1conc1C1CN(C(=O)CCl)C1
inactive: [1] -0.684 | [2] -0.258 | [3] -0.799 | [4] 0.247 | [5] -0.913
